# Assay results taken from PubChem BioAssay (EPA / NIEHS).
# Inconclusive results are not listed. Activity calls are given as the source filed them. The calls were made as follows: active = hit-call score of the fitted dose curve at least 0.9, where 1 is the maximum; inconclusive = response in the unintended direction; inactive = score below 0.9.
# Assay: CCTE_Deisenroth_AIME_384WELL_CTox_Active: Cytotoxicity Assessment (CTOX) in CCTE's 384-well Estrogen Receptor Transactivation Assay with AIME metabolic competence (metabolism positive), Deisenroth Lab (AID 2284037);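 also: chemicals first conditioned 2 h by alginate-bound induced rat liver S9 before cells; activity means signal loss indicating cell death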
# Procedure: CCTE_Deisenroth_AIME_384WELL (AIME metabolism assay) is a cell-based, single-readout assay that uses VM7Luc4E2, a human mammary gland/breast cell line, with measurements taken at 24 hour after chemical dosing in a 384-well plate.CCTE_Deisenroth_AIME_384WELL_CTox_Active is one of four assay components measured or calculated from the CCTE_Deisenroth_AIME_384WELL assay. It is designed to make measurements of a protease substrate, a type of viability indicator, as detected with substrate cleavage to a fluorescent probe in living cells.CCTE_Deisenroth_AIME_384WELL_CTox_Active is a component of the CCTE_Deisenroth_AIME_384WELL assay that measures the effect of retroftting the VM7Luc ERTA assay with the Alginate Immobolization of Metabolic Enzymes (AIME) metabolism method. AIME is optimized to impart phase I hepatic metabolism using phenobarbital/beta-naphthoflavone induced hepatic S9 from male Sprague Dawley rats. Parent chemicals are incubated for 2 hours in the AIME assay prior to transfer to the VM7Luc ERTA assay plate. […] This endpoint evaluates cytotoxicity in metabolism positive mode. Using a type of flourescent probe in VM7Luc cells, loss-of-signal activity can be used to understand loss of viability. This assay endpoint, CCTE_Deisenroth_AIME_384WELL_CTox_Active, was analyzed with bidirectional fitting in the ERTA assay.
# The AIME procedure consists of a preparative "pre-stamping" step using a barium chloride/poly-L-lysine (PLL) solution followed by "stamping" the lid in alginate-hepatic S9 (metabolism positive) or alginate-water (metabolism negative) to form microspheres. Once stamping is completed, the AIME lids are placed in duplicate microplates (metabolism positive or negative) containing chemical solutions and incubated for two hours to facilitate metabolic reactions. The conditioned medium, containing parent chemical or metabolites, is then transferred to the cell-based VM7Luc Estrogen Receptor Transactivation Assay (ERTA) for 24 hours. A typical experimental design tests a 10-point concentration series (0.002 - 200 uM) for 8 compounds (96-well format) (Deisenroth 2020) or 32 compounds (384-well format) (Hopperstad 2022) in single technical replicate. AIME assay controls include trans-stilbene (bioactivated control) and ethylparaben (bioinactivated control). ERTA assay plate controls include 17-beta estradiol (positive control) and DMSO (solvent control). Experiments typically comprise a minimum of four experimental replicates (n=4).
Compound,AC50,outcome
CC(C)(C)c1ccc(CSc2cnn(C(C)(C)C)c(=O)c2Cl)cc1,19.8 µM (active),
CCOc1cc(Oc2ccc(C(F)(F)F)cc2Cl)ccc1[N+](=O)[O-],,inactive
CCCCNC(=O)OCC#CI,145 µM (active),
CCc1nn(C)c(C(=O)NCc2ccc(C(C)(C)C)cc2)c1Cl,1.82 µM (active),
Oc1ccccc1-c1ccccc1,,inactive
COc1cnc(OC)n2nc(NS(=O)(=O)c3c(OCC(F)F)cccc3C(F)(F)F)nc12,,inactive
COC(=O)N(OC)c1ccccc1COc1ccn(-c2ccc(Cl)cc2)n1,2.68 µM (active),
N#Cc1cc(Br)c(O)c(Br)c1,,inactive
CCON=C(CC)C1=C(O)CC(c2c(C)cc(C)cc2C)CC1=O (stereo unspecified),,inactive
C#CCOS(=O)OC1CCCCC1Oc1ccc(C(C)(C)C)cc1 (stereo unspecified),18.6 µM (active),
CCNc1nc(Cl)nc(NC(C)C)n1,,inactive
